According to PubChem BioAssay (NCATS):
Inconclusive results are not listed. Activity calls are given as the source filed them. The call rests on the fitted dose curve; in most records, active means well fitted curve in the direction sought with a large enough effect; inconclusive means small, poorly fitted or top-dose-only effect, or another doubt; inactive means no such curve, though single readings can be large; an effect the other way counts as inactive or inconclusive.

Assays:
[1] = biological target: Rap guanine nucleotide exchange factor 3 (Homo sapiens) (UniProt O95398); test: Confirmatory qHTS for agonist of cAMP-regulated guanine nucleotide exchange factor 3 (EPAC1) (AID 1645881);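 further: EPAC1 catalysed release of BODIPY-GDP from Rap1B seen as fluorescence loss; 100% = effect of cAMP agonist control; nearly all actives have a fitted effect of over 75% in size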
Chain of Rap guanine nucleotide exchange factor 3 (Homo sapiens) (O95398 whole entry, looked up): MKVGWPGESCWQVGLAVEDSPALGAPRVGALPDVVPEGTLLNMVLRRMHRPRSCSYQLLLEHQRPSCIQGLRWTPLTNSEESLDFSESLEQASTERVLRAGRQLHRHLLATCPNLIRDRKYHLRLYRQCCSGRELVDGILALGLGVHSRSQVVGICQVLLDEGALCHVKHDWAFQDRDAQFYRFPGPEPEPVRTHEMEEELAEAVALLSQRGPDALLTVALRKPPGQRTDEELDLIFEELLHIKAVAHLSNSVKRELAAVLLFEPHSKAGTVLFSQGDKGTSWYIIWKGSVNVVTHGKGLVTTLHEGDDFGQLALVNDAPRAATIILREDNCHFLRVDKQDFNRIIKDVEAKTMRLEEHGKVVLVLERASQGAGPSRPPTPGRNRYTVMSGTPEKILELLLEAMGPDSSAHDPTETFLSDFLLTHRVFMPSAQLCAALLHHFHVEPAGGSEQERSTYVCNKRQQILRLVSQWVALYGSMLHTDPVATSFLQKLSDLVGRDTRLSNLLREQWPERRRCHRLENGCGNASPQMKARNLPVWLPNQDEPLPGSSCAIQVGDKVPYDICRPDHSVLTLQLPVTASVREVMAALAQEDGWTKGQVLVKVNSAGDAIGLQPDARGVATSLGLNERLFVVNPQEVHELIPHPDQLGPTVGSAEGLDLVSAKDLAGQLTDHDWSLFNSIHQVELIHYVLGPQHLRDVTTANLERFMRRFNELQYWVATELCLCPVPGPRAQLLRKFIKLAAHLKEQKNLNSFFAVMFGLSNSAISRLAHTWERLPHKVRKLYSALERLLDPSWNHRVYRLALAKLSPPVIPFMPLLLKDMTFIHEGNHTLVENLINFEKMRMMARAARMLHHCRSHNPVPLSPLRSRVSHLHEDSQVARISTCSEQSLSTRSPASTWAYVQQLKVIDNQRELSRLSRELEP

[2] = biological target: Rap guanine nucleotide exchange factor 4 (Homo sapiens) (UniProt Q8WZA2); test: Confirmatory qHTS for agonist of cAMP-regulated guanine nucleotide exchange factor 4 (EPAC2) (AID 1645884);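 further: nucleotide exchange releases bodipy-GDP from Rap1 and this lowers its fluorescence; on the % scale 0 is the no-effect control and ±100 the full control effect; nearly all actives have a fitted effect of over 65% in size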
Chain of Rap guanine nucleotide exchange factor 4 (Homo sapiens) (Q8WZA2 whole entry, looked up): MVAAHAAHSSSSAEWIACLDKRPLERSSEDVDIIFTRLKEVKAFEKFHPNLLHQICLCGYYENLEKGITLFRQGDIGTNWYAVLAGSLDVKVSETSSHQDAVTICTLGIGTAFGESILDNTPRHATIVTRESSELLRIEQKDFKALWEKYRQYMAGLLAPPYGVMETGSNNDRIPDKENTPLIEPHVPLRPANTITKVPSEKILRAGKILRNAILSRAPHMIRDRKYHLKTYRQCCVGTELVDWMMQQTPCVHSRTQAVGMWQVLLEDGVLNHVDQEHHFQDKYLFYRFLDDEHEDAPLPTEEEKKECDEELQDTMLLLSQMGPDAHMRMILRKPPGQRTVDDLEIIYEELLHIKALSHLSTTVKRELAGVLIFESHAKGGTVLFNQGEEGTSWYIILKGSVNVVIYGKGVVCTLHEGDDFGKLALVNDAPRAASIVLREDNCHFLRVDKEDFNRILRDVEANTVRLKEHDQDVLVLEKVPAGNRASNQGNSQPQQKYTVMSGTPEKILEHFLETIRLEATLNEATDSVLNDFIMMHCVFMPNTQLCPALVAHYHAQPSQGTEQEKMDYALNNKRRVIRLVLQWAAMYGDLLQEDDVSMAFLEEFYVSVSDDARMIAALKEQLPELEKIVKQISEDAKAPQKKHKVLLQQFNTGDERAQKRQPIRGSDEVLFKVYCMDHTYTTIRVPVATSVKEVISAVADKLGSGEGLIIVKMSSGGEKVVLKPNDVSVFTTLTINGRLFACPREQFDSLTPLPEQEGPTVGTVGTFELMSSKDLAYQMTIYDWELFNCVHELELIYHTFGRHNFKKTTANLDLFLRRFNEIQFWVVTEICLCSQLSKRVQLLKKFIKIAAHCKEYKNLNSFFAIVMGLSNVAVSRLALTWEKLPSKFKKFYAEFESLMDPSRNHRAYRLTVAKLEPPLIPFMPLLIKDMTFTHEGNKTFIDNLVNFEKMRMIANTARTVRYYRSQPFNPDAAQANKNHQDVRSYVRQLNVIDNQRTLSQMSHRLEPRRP

[3] = biological target: Rap guanine nucleotide exchange factor 4 (Homo sapiens) (UniProt Q8WZA2); test: Confirmatory qHTS for antagonist of cAMP-regulated guanine nucleotide exchange factor 4 (EPAC2) (AID 1645885); further: nearly all actives have a fitted effect of over 25% in size; further: potency means the concentration at half of the fitted maximal effect; on activity change, negative = inhibition: on the % scale 0 is the no-effect control and ±100 the full control effect
[4] = biological target: Rap guanine nucleotide exchange factor 3 (Homo sapiens) (UniProt O95398); test: Counterscreen qHTS for agonist of cAMP-regulated guanine nucleotide exchange factor 3 (EPAC1) (AID 1645889); further: % of control where 0% means no effect; nearly all actives have a fitted effect of over 40% in size
In short: (§1)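 Rap1B-BODIPY-GDP 250 nM + GDP 50 uM; cpds 7-pt, final 9.74 nM–152 uM (activator mode) or from 7.32 nM upwards (inhibitor mode); RT; FI 480/540 nm at 5 and 30 min, then ± cAMP, reread.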

[5] = biological target: Tumor susceptibility gene 101 protein (Homo sapiens) (UniProt Q99816); test: qHTS Assay for Iinhibitors of HIV-1 Budding by Blocking the Interaction of PTAP/TSG101: Hit Validation (AID 651600); further: potency means the concentration at half of the fitted maximal effect; nearly all actives have a fitted effect of over 70% in size
Chain of Tumor susceptibility gene 101 protein (Homo sapiens) (Q99816 whole entry, looked up, the tested form may be a part): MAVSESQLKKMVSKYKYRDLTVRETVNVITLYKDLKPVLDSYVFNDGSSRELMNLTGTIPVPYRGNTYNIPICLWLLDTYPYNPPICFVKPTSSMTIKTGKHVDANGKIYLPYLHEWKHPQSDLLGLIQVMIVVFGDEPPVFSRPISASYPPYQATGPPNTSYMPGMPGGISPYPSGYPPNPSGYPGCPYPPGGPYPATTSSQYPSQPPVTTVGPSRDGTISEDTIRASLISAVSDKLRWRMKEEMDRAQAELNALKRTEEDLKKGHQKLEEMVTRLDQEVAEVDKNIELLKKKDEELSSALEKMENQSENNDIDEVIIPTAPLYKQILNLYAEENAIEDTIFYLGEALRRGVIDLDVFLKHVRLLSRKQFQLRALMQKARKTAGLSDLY
In short: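 Compounds are added to the Tsg101 binding domain (10 uM final) in pH 7.5 HEPES buffer. FITC-PTAP peptide follows at 50 nM final. After 20 min at r.t., polarized FITC emission is measured.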

[6] = biological target: Rap guanine nucleotide exchange factor 3 (Homo sapiens) (UniProt O95398); test: Counterscreen qHTS for antagonist of cAMP-regulated guanine nucleotide exchange factor 3 (EPAC1) (AID 1645888);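 further: fluorescence loss as bound BODIPY-GDP is released from Rap1B; % of control where 0% means no effect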
In short: as §1

CCN1CCc2c(sc(-n3cccc3)c2C(C)NC(=O)Nc2ccc(C(=O)OC)cc2)C1 (stereo not drawn)
inactive: Potency [1] | Potency [2] | Potency [3] | Potency [4]

Cc1oc2ccc(O)c(CN(C)Cc3ccccc3)c2c1C(=O)Nc1cccc(C(F)(F)F)c1
inactive: Potency [1] | Potency [2] | Potency [3] | Potency [4]

CCC/C=C/c1ccc(CN2C(CC(C)C)C(=O)N(Cc3cn(Cc4ccco4)nn3)CCS2(=O)=O)cc1 (stereo not drawn)
inactive: Potency [1] | Potency [2] | Potency [3] | Potency [4]

CCN(CC)c1nc2ccccc2nc1C(C#N)C(=O)NCCc1ccccc1 (stereo not drawn)
active: Potency [5] 6.51 µM | Potency [3] 84.9 µM
inactive: Potency [1] | Potency [2]

Cc1cccc(N2CC(C(=O)Nc3nnc(SCC(=O)NCC4CCCO4)s3)CC2=O)c1 (stereo not drawn)
inactive: Potency [1] | Potency [2] | Potency [3] | Potency [4]

COc1cccc(C(=O)/C=C/c2ccc(OCC#N)c(OC)c2)c1
inactive: Potency [1] | activation [2] 0% [at 17.1 µM, percent relative to cAMP agonist control] | Potency [3] | activation [4] 12.6% [at 30.8 µM]

COc1cccc(S(=O)(=O)Nc2ccc3c(c2)[C@@H]2C[C@@H](CC(=O)NCc4ccc(Cl)cc4)O[C@@H](CO)[C@@H]2O3)c1
inactive: Potency [1] | Potency [2] | Potency [3] | Potency [4]

C[n+]1cccc2c(Br)ccc([O-])c21
inactive: Potency [1] | Potency [2] | Potency [6]

CC(C)CNC(=O)C1Nc2ccc(OC(F)(F)F)cc2C2C=CCC12 (stereo not drawn)
inactive: Potency [1] | Potency [2] | Potency [6]

CCc1nc2ccccc2c(C(=O)NCc2ccccc2)c1C
inactive: Potency [1] | Potency [2] | Potency [6]

CCCCC(=O)N(C)c1c(CC)nc2c(OCc3ccc(C(F)(F)F)cc3)cccn12
inactive: Potency [1] | activation [2] 3.08% [at 17.1 µM, percent relative to cAMP agonist control] | activity change, negative = inhibition [6] -15.6% [at 30.8 µM]

CC(C)=CCc1c(O)cc(O)c2c1OC(c1ccc(O)cc1)CC2=O (stereo not drawn)
inactive: Potency [1] | Potency [2] | Potency [6]

COc1ccccc1[C@@]1(C)ON(c2ccccc2C(F)(F)F)C1=O
inactive: Potency [1] | Potency [2] | Potency [6]

C=Cc1ccc(CC2(C)C(=O)Nc3ccc(Cl)cc32)cc1 (stereo not drawn)
inactive: Potency [1] | activation [2] 9.02% [at 17.1 µM, percent relative to cAMP agonist control] | activity change, negative = inhibition [6] -14.8% [at 30.8 µM]

Cc1cc(C)c(Cn2cnc3ccccc32)c(C)c1
inactive: Potency [1] | Potency [2] | Potency [6]

COCCNc1nc(Oc2cccc(F)c2)c2sccc2n1
inactive: Potency [1] | Potency [2] | Potency [6]

Cc1cccc(NC(=O)CNC(=O)CCc2nc3sc4c(c3c(=O)[nH]2)CCCC4)c1C
inactive: Potency [1] | Potency [2] | Potency [6]

COc1cccc(COC(=O)CSCC(=O)Nc2cccc(C)c2)c1OC
inactive: Potency [1] | Potency [2] | Potency [6]

FC(F)(F)C1=Nc2cccc3cccc(c23)N1
inactive: Potency [1] | Potency [2] | Potency [6]

CC(=O)c1ccc(N2CCN(C(=O)c3cc(-c4cccnc4)nc4ccc(Br)cc34)CC2)cc1
inactive: Potency [1] | Potency [2] | Potency [6]

CCOC(=O)C1=C(C)N=c2s/c(=C/c3ccc(OCC(=O)O)cc3)c(=O)n2C1c1ccc(F)cc1 (stereo not drawn)
inactive: Potency [1] | Potency [2] | Potency [6]

CC(C)C[C@H]1COCCS(=O)(=O)N1Cc1ccc(Cl)c(Cl)c1
inactive: Potency [1] | activation [2] 1.63% [at 17.1 µM, percent relative to cAMP agonist control] | activity change, negative = inhibition [6] -4.43% [at 30.8 µM]

CN(C)c1ccc(-c2[nH][nH]c(=O)c2NC(=O)c2ccc3ccccc3n2)cc1
inactive: Potency [1] | Potency [2] | Potency [6]

O=c1cc(CN2CCN(S(=O)(=O)c3cccc(Cl)c3)CC2)c2ccc(O)cc2o1
inactive: Potency [1] | Potency [2] | Potency [6]

Cc1cc(Cl)ccc1Oc1ccccc1C(=O)CC#N
inactive: Potency [1] | Potency [2] | Potency [6]

Cc1ccc(S(=O)(=O)/N=C2\C=C(NS(=O)(=O)c3ccccc3)C(=O)c3ccccc32)c(C)c1
inactive: Potency [1] | activation [2] 5.26% [at 17.1 µM, percent relative to cAMP agonist control] | activity change, negative = inhibition [6] -5.99% [at 30.8 µM]

C/C(=N/NS(=O)(=O)c1ccc(C(C)(C)C)cc1)c1ccc2c(c1)OCO2
inactive: Potency [1] | activation [2] 7.62% [at 17.1 µM, percent relative to cAMP agonist control] | activity change, negative = inhibition [6] -17.7% [at 30.8 µM]

CN(CC(=O)Nc1ccc(F)cc1)C(=O)c1cc(-c2ccco2)nc2ccccc12
inactive: Potency [1] | Potency [2] | Potency [6]

O=C(Nc1nc(-c2ccc(F)cc2)cs1)C1CCN(C(=O)c2ccc(F)cc2)CC1
inactive: Potency [1] | Potency [2] | Potency [6]

CC(C)n1c(CNC(=O)c2ccccc2F)nnc1SCC(=O)NC1CCCCC1
inactive: Potency [1] | Potency [2] | Potency [6]

N#C/C(=C(/O)c1ccccc1F)c1nc2cc(C(F)(F)F)ccc2s1
inactive: Potency [1] | activation [2] 1.01% [at 17.1 µM, percent relative to cAMP agonist control] | activity change, negative = inhibition [6] 14.7% [at 30.8 µM]

Nc1ccc(S(=O)(=O)Nc2nccs2)cc1N=Nc1ccccc1[N+](=O)[O-]
inactive: Potency [1] | activation [2] 0% [at 17.1 µM, percent relative to cAMP agonist control] | activity change, negative = inhibition [6] -16% [at 30.8 µM]
